# Measured values as given in PubChem BioAssay AID624331 (National Center for Advancing Translational Sciences (NCATS), 2012).
# Inconclusive results are not listed. Active and inactive are the calls of the source. Calls come from the whole dose curve; as a rule, active = well fitted activation curve with a large enough effect; inconclusive = small, poorly fitted or top-dose-only effect; inactive = no such curve, though single readings can be large or run the other way.
# Assay: qHTS assay for re-activators of p53 using a Luc reporter: Hit Validation with no p53 Expressed; note: 0% is about no effect
# Conditions: p53-null cells, luciferase reporter counter-screen; series mostly up to 46.1 µM; activity change, positive = activation: at the top concentration
# How it was run: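 Without p53 expression, cells (1000/well, Opti-MEM + 10% FBS) were exposed 24 h at 37 deg C to compounds in a 1:5 series from 10 mM stock (top 46.1 µM in well). Luminescent signal read 10 min after Amplite addition; actives flag unspecific activation.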
row,SMILES,"activity change, positive = activation"
1,C=CCn1c(C)cc(C(=O)CSc2nc3ccccc3o2)c1C,18.2% (inactive)
2,O=C(Nc1nc2c(s1)CCCC2)C1COc2ccccc2O1 (stereo unspecified),-13.6% (inactive)
3,Cc1cc([N+](=O)[O-])ccc1NC(=O)/C=C/c1cccs1,-2.37% (inactive)
4,COc1ccc(N=C(N)SCc2ccccn2)cc1,12.5% (inactive)
5,COc1ccc2c(c1OC)C(=O)OC2Nc1nc(-c2cc3ccccc3oc2=O)cs1 (stereo unspecified),12.4% (inactive)
6,O=C(NC1CCCCC1)c1ccc(-c2ccccc2F)o1,38.8% (inactive)
7,CC(C)CCn1cnc2c(sc3nc4c(cc32)CSC(C)(C)C4)c1=O,33% (inactive)
8,COc1cc(OC)cc(C(=O)NNC(=O)c2ccccn2)c1,-11.2% (inactive)
9,CCc1ccc(OCC(=O)NC(NC(=S)Nc2ccccc2C)C(Cl)(Cl)Cl)cc1 (stereo unspecified),-20.1% (inactive)
10,COc1ccc2[nH]c(=O)c3c(c2c1)OC(C)(C)C=C3,-65.7% (inactive)
11,O=C(/C=C/Nc1ccccc1C(=O)O)c1cccs1,18% (inactive)
12,Cc1cc(/C=N/Nc2ncnc(N)c2[N+](=O)[O-])c(C)n1-c1ccccc1,-65.8% (inactive)
13,Cc1ccc(C(=O)c2c3ccc([N+](=O)[O-])cc3[n+]([O-])n2CCCN)cc1,-18% (inactive)
14,CCN(CC)C(=O)CSc1ncnc2c(-c3cccs3)nsc12,8.65% (inactive)
15,CCCOc1ccc(-c2cc3onc(-c4ccccc4)c3c(=O)n2C)cc1,1.56% (inactive)
16,Cc1nc(NC(=O)c2csc3ccccc23)sc1C,-13.5% (inactive)
17,COc1cc(NC(=O)CN2CCCCC2)c(C)cc1[N+](=O)[O-],26.6% (inactive)
18,O=C(NNC(=O)C1CCCO1)c1ccccc1Cl (stereo unspecified),-10.1% (inactive)
19,O=C(Nc1ccccc1Cl)c1ccc2c(=O)n3c(nc2c1)CCC3,6.48% (inactive)
20,COc1ccc(CC(=O)Nc2ccc(C(=O)Nc3ccccc3C(=O)O)cc2)cc1OC,-17.2% (inactive)
21,CCN(Cc1ccccc1)C(=O)CN1C(=S)NC(C)(C)CC1C (stereo unspecified),-54% (inactive)
